# Rows were chosen to be rich in hits. Some 4% of all compounds tested hit in one or more screens of this group.
# TWEAK-Fn14 inh = TWEAK-Fn14 signaling inhibition; AID 1159606; actives 2% (n = 360,000); TWEAK-stimulated Fn14 reporter cells, luciferase luminescence, 8 h; inhibition, % at 10 µM; in the data active means inhibition above about 50%
# KKLEB cytotox = reduces viability of KKLEB cystic fibrosis airway cells | KKLEB CF airway cells viability, ATPlite luminescence, overnight; stronger effect = lower value; cells stimulated with P. aeruginosa culture filtrate | activity change (cytotoxicity), % at 5 µM | actives 0.36% (n = 360,000);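 active means corrected activity change at or below -50% at 5 µM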
# TROY signal inh = blocks TROY-dependent signaling in reporter cells; Q293 LMP1-TROYcd NF-kB luciferase reporter, 4 h; inhibition, % at 10 µM; actives 0.98% (n = 360,000); AID 1347056;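 active means compounds whose plate-normalised and pattern-corrected inhibition of the luciferase reporter signal at the single screening dose is 50% or more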
# HIF-2a inh = HIF-2a inhibition | 786-0 RCC cells HIF-2a reporter, luciferase luminescence, overnight | inhibition, % at 18.8 µM | actives 0.72% (n = 360,000) | AID 624352;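 active means inhibition of the luminescence signal of 40% or more relative to plate controls, in a single-dose primary screen at 18.75 µM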
# Peg3 promoter = inhibitors of Peg3 promoter | actives 1.7% (n = 360,000) | HeLa PEG-Prom luciferase reporter, luminescence, overnight | inhibition, % at 20 µM | AID 588405;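 active means inhibition of at least 50% at 20 µM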
# CF NFkB block = inhibitors of cystic fibrosis induced NF-kB | KKLEB NF-kB-GFP reporter, PAF-induced, GFP fluorescence overnight | inhibition, % at 5 µM | actives 0.86% (n = 360,000);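 active means at least 50% inhibition at 5 µM, scaled per plate between neutral and stimulator controls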;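 further: PAF is a Pseudomonas aeruginosa culture filtrate used as stimulus; plate controls were PAF-stimulated DMSO wells for no effect and unstimulated DMSO wells for full effect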
# Mdm2 MdmX conf = confirmation of inhibitors of human Mdm2/MdmX interaction, set 2; shares compounds with HIF-2a inh; SaOS-2 split-luciferase Mdm2/MdmX complementation, luminescence; inhibition, % at 8 µM; actives 99% (n = 740);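 active means mean inhibition of the luminescence signal across two replicates at or above 26 percent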
# Target sequence (O15151 whole entry, looked up): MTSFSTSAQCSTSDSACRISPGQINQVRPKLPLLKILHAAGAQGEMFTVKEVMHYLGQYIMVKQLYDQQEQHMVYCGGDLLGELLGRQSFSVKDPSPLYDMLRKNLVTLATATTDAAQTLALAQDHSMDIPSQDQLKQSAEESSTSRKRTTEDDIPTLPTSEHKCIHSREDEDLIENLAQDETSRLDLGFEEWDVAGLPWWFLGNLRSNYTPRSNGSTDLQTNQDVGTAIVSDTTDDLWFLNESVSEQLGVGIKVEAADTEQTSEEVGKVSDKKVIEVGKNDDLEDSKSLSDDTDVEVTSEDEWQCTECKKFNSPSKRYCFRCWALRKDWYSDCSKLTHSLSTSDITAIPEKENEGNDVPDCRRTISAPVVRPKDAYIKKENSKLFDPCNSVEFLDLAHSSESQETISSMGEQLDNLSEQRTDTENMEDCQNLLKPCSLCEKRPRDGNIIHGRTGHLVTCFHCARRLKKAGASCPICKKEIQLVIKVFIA
# Target sequence (Q00987 whole entry, looked up): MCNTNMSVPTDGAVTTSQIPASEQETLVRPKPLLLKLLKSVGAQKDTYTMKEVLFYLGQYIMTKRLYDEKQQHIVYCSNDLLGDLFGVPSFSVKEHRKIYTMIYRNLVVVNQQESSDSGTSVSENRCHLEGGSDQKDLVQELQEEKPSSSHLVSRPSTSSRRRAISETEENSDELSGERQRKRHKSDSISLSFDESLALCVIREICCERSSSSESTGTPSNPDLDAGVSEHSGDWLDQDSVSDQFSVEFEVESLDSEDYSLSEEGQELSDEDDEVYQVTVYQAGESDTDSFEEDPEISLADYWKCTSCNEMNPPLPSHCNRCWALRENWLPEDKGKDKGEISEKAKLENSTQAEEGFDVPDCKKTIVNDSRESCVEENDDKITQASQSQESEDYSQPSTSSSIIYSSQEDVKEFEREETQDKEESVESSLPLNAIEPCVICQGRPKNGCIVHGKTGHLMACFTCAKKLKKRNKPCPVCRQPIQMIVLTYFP
# HIF-2a inh conf = confirmation of HIF-2a inhibitors; shares compounds with HIF-2a inh; 786-0 RCC cells, HIF-2a luciferase reporter luminescence, overnight; inhibition, % at 18.8 µM; actives 56% (n = 1,800); AID 651580;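 active means mean inhibition across four replicates of at least 40 percent at the single tested concentration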
# HIF-1a counter = inhibits HIF-1a reporter, a counter-screen for HIF-2a inhibitors. shares compounds with HIF-2a inh. inhibition, % at 18.8 µM. actives 72% (n = 1,800). MiaPaCa-2 HIF-1a luciferase reporter, desferoxamine, overnight. AID 651589;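 active means mean inhibition of the reporter signal across four replicates at the single tested dose of 50% or more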
# Numbers without * were called inactive; nt = no result shown.
SMILES,TWEAK-Fn14 inh,KKLEB cytotox,TROY signal inh,HIF-2a inh,Peg3 promoter,CF NFkB block,HIF-2a inh conf,HIF-1a counter,others
Cc1ccc(NC(=O)C(=Cc2ccc(C(=O)O)cc2)C(=O)Nc2ccc(C)cc2C)c(C)c1,70*,-58*,-25,85*,95*,14,92*,104*,Mdm2 MdmX conf=102*
CC(C)c1cc(Cn2c3ccccc3c(=O)n2C(C)Cn2cc(CCc3ccccc3)nn2)on1 (stereo not given),nt,nt,nt,22,nt,nt,nt,nt,
COc1ccc(-c2cc(-c3ccc(Cl)cc3)c(C#N)c(SCC(=O)O)n2)cc1,-1,0,18,21,-10,15,nt,nt,
O=C(O)CCSc1nnc(-c2ccc3c(c2)OCO3)o1,82*,-4,52*,92*,36,8,96*,80*,
O=C(O)c1cccc(-c2nc3ccccc3[nH]2)c1,8,-5,-44,69*,55*,1,55*,-72,
CCC(=O)OCCNc1cc(Sc2nc3ccccc3[nH]2)c2nonc2c1[N+](=O)[O-],54*,-95*,54*,86*,92*,82*,84*,84*,
CC(=O)Nc1cccc(-c2cnc(N)c(C(=O)c3cccnc3)n2)c1,82*,-8,38,41*,71*,75*,nt,nt,Mdm2 MdmX conf=102*
CCSC1(SCC)N=C(N)C2(C#N)C(c3ccc(F)cc3)C12C#N (stereo not given),13,0,nt,49*,107*,42,59*,93*,
Cc1c(CCC(=O)N2CCC[C@H]2C(=O)O)c(=O)oc2cc3oc4c(c3cc12)CCCC4,76*,-5,-1,65*,-64,24,79*,39,
Cc1ccc(OCC(=O)c2cc(C)n(Cc3cccs3)c2C)c([N+](=O)[O-])n1,3,0,-11,58*,43,5,72*,95*,
COc1ccc(/C=C2\CN(Cc3ccccc3)C/C(=C\c3ccc(OC)c(O)c3)C2=O)cc1O,2,-69*,5,38,102*,100*,nt,nt,Mdm2 MdmX conf=102*
N#C/C(=C/c1cccc(O)c1)C(=O)NCc1ccc(Cl)cc1,19,-9,-2,77*,-11,19,30,46,
COc1ccc(NC(=O)CSc2c3c(nc4ccccc24)CCCC3)c(OC)c1,29,-6,-7,47*,5,31,9,91*,
O=[N+]([O-])c1ccc(/C=N/NC(=S)Nc2ccc(Cl)cc2Cl)s1,4,0,47,-29,60*,-2,nt,nt,Mdm2 MdmX conf=84*
COCCN(CCOC)c1nc(-c2ccc(C)cc2)nc2ccccc12,-7,-14,-26,-47,-4,-4,nt,nt,
COc1ccc(/C=C2\SC(=O)N(CCCC(=O)Nc3cc(Cl)ccc3C(=O)O)C2=O)cc1,104*,-2,85*,89*,76*,-4,98*,99*,
O=C(NCc1ccccc1)C1=C[C@@H](c2ccccc2)C[C@@H](OCc2ccc(CO)cc2)O1,0,-3,-39,-6,2,-5,nt,nt,
O=C1C[C@H](NC(=O)OCc2ccccc2)CO1,4,3,7,11,5,-20,nt,nt,
COc1ccc(N2C(=O)c3ccc(C(=O)Nc4ccc(NC(C)=O)cc4)cc3C2=O)cc1,-37,8,-26,11,2,-17,nt,nt,
COC(=O)CSc1nc(N)c(C#N)c(-c2ccc(O)cc2)c1C#N,-13,-9,8,40*,8,12,35,21,
Cc1ccc(-c2cc(C(=O)N3CC(C)CC(C)C3)c3ccccc3n2)o1 (stereo not given),-3,0,-10,44*,-6,4,-41,29,
O=C(NN=Cc1c(O)ccc2ccccc12)c1ccc2c(c1)OCO2,-14,-14,6,-65,15,4,nt,nt,Mdm2 MdmX conf=88*
COc1cc(CCCN2CCNC[C@@H]2c2ccccc2)cc(OC)c1OC,7,-3,-24,6,-17,-23,nt,nt,
CCc1ccc2c(c1)C(=O)CCC2,19,-9,-7,18,10,0,nt,nt,
COc1ccc(NS(=O)(=O)c2cccc(C(=O)N/N=C/c3c(F)c(F)c(F)c(F)c3F)c2)cc1,-7,-30,18,51*,95*,8,36,80*,
SMILES,TWEAK-Fn14 inh,KKLEB cytotox,TROY signal inh,HIF-2a inh,Peg3 promoter,CF NFkB block,HIF-2a inh conf,HIF-1a counter,others
NNC(=O)c1cc2ccccc2cc1O,91*,7,21,69*,39,8,81*,75*,
CCCCCCN1C[C@H](n2cc(-c3ccc(F)cc3)nn2)[C@@H](O)C[C@@H]1c1ccccc1,-1,-4,-1,-14,2,4,nt,nt,
CN(C)CCN(C(=O)CCS(=O)(=O)c1ccccc1)c1nc2c(F)cccc2s1,-2,9,10,5,-21,16,nt,nt,
CCOC(=O)CC(S(=O)(=O)c1ccccc1)S(=O)(=O)c1ccccc1,28,-90*,-2,76*,100*,87*,11,1,
c1ccc(-c2nc3ccccc3o2)nc1,-3,4,-48,-158,-177,-19,nt,nt,
O=C(CN(c1cccc(C(F)(F)F)c1)S(=O)(=O)c1ccc(Cl)c([N+](=O)[O-])c1)NCc1ccc(F)cc1,30,1,11,82*,88*,9,40,105*,
CC1=C(C(=O)OCc2ccc3c(c2)OCO3)C(c2ccc(F)cc2)NC(=O)N1 (stereo not given),87*,-32,55*,23,55*,86*,nt,nt,Mdm2 MdmX conf=97*
O=C(COC(=O)c1ccc2c(c1)C(=O)N(c1cccc3ncccc13)C2=O)c1ccc(Cl)cc1,-35,4,31,0,13,-7,nt,nt,
Cc1cc(N2C(=O)C(O)=C(C(=O)c3cc4ccccc4o3)C2c2cccc(Br)c2)no1 (stereo not given),-12,16,-10,-10,15,-33,nt,nt,
COc1ccccc1-c1cc(C(F)(F)F)nc(S(=O)(=O)CCCC(=O)NCc2ccc(F)cc2)n1,99*,-88*,84*,80*,107*,95*,71*,102*,Mdm2 MdmX conf=103*
CC(C)Oc1ccc2ccccc2c1CNC[C@H]1O[C@@H](n2cnc(C(N)=O)n2)[C@H](O)[C@@H]1O,13,5,4,4,-7,-19,nt,nt,
CC(=O)C1=CCC(c2ccc(Cl)cc2)N(S(=O)(=O)c2ccccc2C)C1 (stereo not given),10,-13,5,8,12,27,nt,nt,
O=C(Cn1ncc(Cl)c(Cl)c1=O)N1CCN(S(=O)(=O)c2ccc3ccccc3c2)CC1,97*,-68*,67*,95*,106*,82*,96*,105*,Mdm2 MdmX conf=102*
CCc1nc2c(OCC(=O)C(C)(C)C)cccn2c1N(C)C(=O)COc1ccccc1,-3,-8,0,6,8,13,nt,nt,

# Source: PubChem BioAssay
